Compound activity (PubChem BioAssay)
Pf growth 48h: Primary qHTS for delayed death inhibitors of the malarial parasite plastid, 48 hour incubation | P. falciparum luciferase growth in erythrocytes, 48 h | Potency, µM (series often up to 28.7 µM), for inactives: top-dose activity change, negative = inhibition, actives largely listed as inhibitors | hit rate 5.9% among 310,000 | AID 504832, 2011; further: potency means the concentration at half of the fitted maximal effect; on the % scale 0 is the no-effect control and ±100 the full control effect
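Luciferase-expressing parasites in RBCs, 2% Hct / 0.1% parasitemia final; RPMI 1640 + 0.5% Albumax; 37 C, 5% CO2, one generation; luminescence read-out, lower signal = inhibition.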
Shiga toxin inh: A qHTS for Small Molecule Inhibitors of Shiga Toxin; Vero cells, Shiga toxin protein synthesis inhibition reporter; inhibition, % at 38.7 µM; hit rate 9.2% among 290,000; AID 2315, 2010; in the data active means inhibition mostly above about 28%, no sharp cut-off; inactive means mostly below about 43%; further: 0% is about no effect
Pf growth 96h: Primary qHTS for delayed death inhibitors of the malarial parasite plastid, 96 hour incubation. P. falciparum luciferase reporter growth, 96 h. Potency, µM (top dose mostly 28.7 µM), without a hit: at the highest dose activity change, negative = inhibition, actives largely listed as inhibitors. hit rate 6.9% among 320,000; further: potency means the concentration at half of the fitted maximal effect; on the % scale 0 is the no-effect control and ±100 the full control effect
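Erythrocytes infected with luciferase-expressing P. falciparum were dispensed at 2% hematocrit and 0.05% parasitemia (final), then incubated with compounds 96 hours at 37 C in 5% CO2. Luminescence after detection reagent addition reported growth.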
HCMV antiviral: qHTS Assay for inhibitors of the human cytomegalovirus (HCMV); HFF cells, HCMV-luciferase reporter, 72 h; stronger effect = lower value; activity change, negative = inhibition, % at 57.5 µM; hit rate 4.5% among 410,000; AID 1259415, 2018; in the data active means activity change below about -60%; inconclusive means no clear call, values can overlap the other calls; inactive means above about -39%; further: on the % scale 0 is the no-effect control and ±100 the full control effect
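Cell-based, HFFs, 1000 cells/well, 16 h 37C; cpds in DMSO + HCMV-luc, MOI 1 PFU/cell; 72 h 37C; OneGlo luminescence after 5 min RT; norm. to buffer vs Salinomycin 10uM.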
CHX counter: Cycloheximide Counterscreen for Small Molecule Inhibitors of Shiga Toxin. max response, %. cell reporter, cycloheximide protein synthesis inhibition counterscreen. hit rate 12% among 300,000; in the data active means max response mostly above about 13%, no sharp cut-off; inactive means mostly below about 14%; further: read at 38.3 µM for the half of the compounds with a filed dose; 0% is about no effect
The depositor's hits bear a star; ? = inconclusive; . = not tested or not shown; ! = not active in a repeat; [ ] = remark or other dose. Only some compounds are listed: those with a hit (about 20% of all), similar ones and a draw of the others. Unless noted, the call rests on the fitted dose curve; in most records, active means well fitted inhibition curve with a large enough effect; inconclusive means small, poorly fitted or top-dose-only effect, or another doubt; inactive means no such curve, though single readings can be large or run the other way.

SMILES | Pf growth 48h | Shiga toxin inh | Pf growth 96h | HCMV antiviral | CHX counter
Cc1cccc(NC(=S)NC2CCSc3ccccc32)c1 (stereo unspecified) | 11.7µM* | 22.3 | ? | -35.6 | 10.5
O=C1/C(=C\c2ccc(O)c(O)c2)Oc2c1ccc(O[C@@H]1O[C@H](CO)[C@@H](O)[C@H](O)[C@H]1O)c2O | . | 2.2 | . | . | 9.9
Cn1c(=O)n(C)c2cc(NS(=O)(=O)c3ccc(Br)s3)ccc21 | 2.0% | -13.2 | 9.28µM* | 48.8 | -0.2
Cc1c2cnn(CC(=O)NCCCN3CCCCC3C)c(=O)c2c(C)n1Cc1ccccc1 (stereo unspecified) | -2.3% | 12.3 | ? | -22.6 | -1.9
CN1C(=O)[C@@H](NC(=O)c2cc3ccccc3[nH]2)N=C(c2ccccc2)c2ccccc21 | 15.1µM* | 10.3 | 15.1µM* | . | 21.6
COC(=O)c1sccc1NC(=O)c1ccccc1[N+](=O)[O-] | 1.3% | -12.5 | 1.85µM* | -23.4 | 0.9
C=CC[C@H](CC(=O)N(CCO)Cc1ccccc1)C(=O)NC[C@H](OC(=O)[C@@H](CC=C)Cc1ccc(F)cc1)c1ccccc1 | . | . | . | 19.4 | .
Cc1ccc(NC(=O)C2CCCN(S(=O)(=O)c3ccc4[nH]c(=O)ccc4c3)C2)cc1Cl (stereo unspecified) | . | . | . | 39.3 | .
C[N+]1(C)CC2=Cc3ccccc3CC2C1 (stereo unspecified) | ? | -12.4 | -4.0% | ? | -1.1
O=C(C1CCCN(S(=O)(=O)c2ccc(Br)s2)C1)N1CCN(c2ccccc2F)CC1 (stereo unspecified) | . | . | . | 6.6 | .
O=C(C1CCCCC1)N1CCC2CC1c1cc(Cl)ccc12 (stereo unspecified) | . | . | . | -19.2 | .
NC(=O)C1(N2CCCCC2)CCN(C(=S)Nc2ccc(S(N)(=O)=O)cc2)CC1 | -26.5% | -1.7 | -29.7% | 13.7 | -2.3
NS(=O)(=O)c1ccc(-c2ccc(/C=N/Nc3ccc(C(=O)O)cc3)o2)cc1 | 113.3% | 17.9 | 50.8% | -29.4 | 41.4*
Nc1[nH]n2c(=O)c3c(nc2c1N=Nc1ccccc1)CCCC3 | 0.8% | -6.1 | ? | ? | -1.9
CCc1cccc(CC)c1NC(=O)NC1CCCCC1 | 2.4% | 6.3 | 74.6% | 6.7 | -2.0
CC1CCCC(NC(=O)COC(=O)COc2cccc(F)c2)C1C (stereo unspecified) | . | . | . | -32.5 | .
Cc1sc(NC(=O)c2ccc(Cl)s2)c(C(N)=O)c1C | 168.0% | 103.5* | . | 239.9 | 67.9*
Cc1ccc2[nH]c(=O)c3cc(C(=O)NC4CCC(C)CC4)sc3c2c1 (stereo unspecified) | . | . | . | -26.7 | .
S=C(NCCc1ccccc1)Nc1ccc(Nc2ccccc2)cc1 | ? | 9.3 | -3.0% | -27.4 | -2.1
Cc1ccc(CNC(=O)c2cc(S(=O)(=O)N3CCCCC3)cn2C)cc1 | . | . | . | 3.4 | .
COc1c(S(=O)(=O)N2CCCCC2)ccc2c(S(=O)(=O)N3CCCCC3)cccc12 | . | . | . | -85.5* | .
CC1CCc2c(C(=O)Nc3ccc(N4CCOCC4)cc3)csc2C1 (stereo unspecified) | -14.8% | 20.7 | ? | -35.4 | 3.1
CCOC(=O)c1oc2cccc(OCC(O)CNC(C)C)c2c1C (stereo unspecified) | 9.28µM* | 10.8 | 1.31µM* | -0.1 | 5.3
O=C(O)COc1ccc2oc3c(c2c1)CCCC3 | 20.4% | -3.6 | -13.1% | 2.4 | 0.9
Clc1ccc(-n2nnnc2-c2cnc3ccccc3c2-c2ccccc2)cc1 | 5.22µM* | -9.3 | 10.4µM* | -71.8* | -3.5
SMILES | Pf growth 48h | Shiga toxin inh | Pf growth 96h | HCMV antiviral | CHX counter
O=C(CSc1nnc([C@@H]2CCCN2)o1)c1ccc(Cl)cc1 | 117.6% | 102.4* | 123.9% | -16.9 | 21.9*
Cc1c(/C=N/NC(=O)c2sc3ccccc3c2Cl)cnn1C | -16.5% | 14.3 | 76.0% | -0.4 | 12.8
Cc1cccc(N2CC(C(=O)Nc3nnc(SCc4ccccn4)s3)CC2=O)c1 (stereo unspecified) | -16.2% | 23.8 | ? | 1.9 | 6.5
CC1=C(C(=O)Nc2ccccc2C)C(c2cccs2)n2nc(SCc3cc(C)ccc3C)nc2N1 (stereo unspecified) | . | . | . | 5.0 | .
Cc1nc(N2CCN(Cc3ccccc3)CC2)nc2c1C(=O)CC(C)C2 (stereo unspecified) | 0.0% | -10.7 | . | -37.3 | 0.7
Cc1cnc(NC(=O)c2cc3c(s2)CCCC3)s1 | . | 60.6* | 72.8% | ? | 40.4*
COc1cc(/C=C2/C(=O)N(C)C(=S)N2C)ccc1OCc1cccc(F)c1 | -1.2% | 2.7 | 3.29µM* | -67.6* | -1.6
CCOC(=O)c1cnc2ccc(C)cc2c1Sc1ccccc1C(=O)OC | ? | 34.1 | ? | -20.6 | -1.8
CCCCn1c(N)c(N(CCOC)C(=O)C2CCN(S(=O)(=O)c3ccccc3)CC2)c(=O)[nH]c1=O | 10.6% | . | 10.5% | 2.7 | .
CCCCN(CC)CCNC(=O)c1cn(C)c(=O)c2c1c1ccccc1n2C | -6.3% | -4.0 | 0.5% | -62.2*! | -9.4
CC1CC(=O)Nc2ccccc2N1S(=O)(=O)c1ccc(Cl)cc1 (stereo unspecified) | -13.0% | 1.3 | 6.2% | 12.1 | -1.7
N=c1n(CCN2CCCCC2)c2ccccc2n1CC(=O)c1cccs1 | 11.7µM* | -11.2 | 10.4µM* | -0.7 | -3.1
N#CC1=C(O)C(c2ccccc2)n2c1nc(=O)c1ccccc12 (stereo unspecified) | ? | -4.8 | ? | -9.5 | -4.6
CC1(C)Cc2c(C#N)c(OCC(=O)c3ccc(Cl)cc3)nc(-c3ccco3)c2CO1 | ? | -1.5 | ? | 7.6 | -2.7
Cc1cc(C)n2nc(C(=O)OCC(=O)NNC(=O)c3ccc(Cl)cc3)nc2n1 | -26.3% | . | 20.8% | -7.1 | .
COCCOC(=O)C1=C(C)NC(C)=C(C(=O)OCCOC)C1/C=C/c1ccccc1OC | ? | -8.7 | 9.28µM* | 86.5 | -1.4
CCC/C=N/NC(=O)c1ccccc1O | -2.1% | 47.5* | 0.9% | -28.6 | 17.7*
Cc1ccc(OCC(=O)N/N=C/c2cccnc2)cc1 | -5.9% | -3.0 | -26.3% | 9.0 | 5.4
COC(=O)C1(C)NC(c2ccc(O)cc2)C2C(=O)N(c3ccc4c(c3)OCCO4)C(=O)C21 (stereo unspecified) | ? | 13.1 | 54.5% | -73.3* | -2.0
O=C(CN(Cc1ccco1)C(=O)c1ccc(N2CCCC2=O)cc1)Nc1ccccc1C(F)(F)F | ? | . | -19.0% | -35.9 | .
CC(=O)N1/C(=C/c2ccc(N(C)C)cc2)C(=O)c2ccccc21 | -17.8% | 21.8 | ? | 6.8 | 21.6*
Oc1ccc(Br)cc1-c1cc(-c2ccccc2F)[nH]n1 | 9.28µM* | 77.1* | 4.7%[5.75 µM] | 129.7 | 64.4*
O=C1c2ccccc2S(=O)(=O)N1Cc1nnc(-c2ccccc2Br)o1 | 14.8% | 4.8 | 10.7% | 44.7 | 12.4
O=C(N/N=C/c1ccccc1C(=O)O)c1ccncc1 | 32.7% | 7.1 | 8.6% | -0.8 | 0.3
CC(C)(C)C1(C)OC(=O)C(=Cc2ccc(OCC(=O)Nc3ccccc3)cc2)C(=O)O1 (stereo unspecified) | -4.3% | 58.8* | 0.9% | . | 17.6*
Brc1ccccc1OCCCOc1cccc2cccnc12 | 56.6% | . | ? | 66.4 | 33.3*
Cc1ccc(NC(=S)N2CCCCC2)cc1C | 34.5% | 42.8* | 9.7% | 32.3 | 20.2*
COCCNC(=S)N(CCc1c(C)[nH]c2ccc(OC)cc12)Cc1ccco1 | 9.28µM* | 12.6 | 244.9% | -11.4 | -3.3
Cc1ccccc1-c1cc(C(=O)Nc2sc(C(=O)OC(C)C)c(C)c2C#N)c2ccccc2n1 | -9.6% | -9.2 | -1.7%[5.75 µM] | -101.0* | -2.3
CCC(=O)NCc1csc(-c2cccs2)n1 | 38.3% | 27.7 | 74.5% | -70.3* | 24.2*
